Activity calls are given as the source filed them.

For test [1], the target named is Albumin (Bos taurus) (UniProt P02769). Briefly: compounds binding labelled BSA control protein – biochemical, small-molecule microarray, Alexa647 label, 635/667 nm fluorescence, artefact control for SMM control protein annotation, profiling panel (AID 1118).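 Also: score merges 667 nm emission intensity and signal-to-noise per printed compound spot.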 To be noted: BSA-A647 binding, fluorescence 635 nm, higher = more signal.
Test [2] in a line: probe aXIP binding to arrayed compounds – biochemical, NeuroSMM set, 635/667 nm fluorescence, primary screen (AID 1119).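 Also: probe is the protein aXip251-270 applied at 1 µg/mL to compound-printed slides; binding of probe to printed compounds measured as 667 nm fluorescence plus signal to noise.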 To be noted: small-molecule microarray, higher = more signal, called active from +8 up or from −8 down.
Test [3] in a line: probe aNOTCH3 binding on compound microarray – biochemical, small-molecule microarray, 635/667 nm fluorescence, primary screen (AID 1120).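 Also: probe is a biotin-tagged antibody raised against NOTCH3 rather than NOTCH3 protein; score merges spot fluorescence near 667 nm with spot signal to noise.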 The conditions noted are these: higher = more signal.
The nature of test [4]: probe aNOTCH2 binding on compound microarray – biochemical, small-molecule microarray, 635/667 nm fluorescence, primary screen (AID 1121).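 Also: score merges feature fluorescence read at 667 nm with its signal to noise.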 The conditions noted are these: higher = more signal.
Test [5] has as its target Carbonic anhydrase 2 (Homo sapiens) (UniProt P00918). Briefly: compounds binding carbonic anhydrase 2 – biochemical, small-molecule microarray, Alexa647-labelled CAII, profiling panel (AID 1122). The conditions noted are these: CAII-A647 binding fluorescence, higher = more signal.
The nature of test [6]: COS7 lysate on small-molecule microarray, probe aHis, 635 nm (AID 1123).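 Also: z-score combines 667nm fluorescence intensity with signal-to-noise per printed compound spot.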 The conditions noted are these: COS7 cell lysate, fluorescence, higher = more signal.
A short description of test [7]: probe aLAP1 signal on lysate-treated microarray – cell lysate, small-molecule microarray, COS7 lysate, primary screen (AID 1124).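 Also: lysate comes from COS7 cells expressing LAP1 and is applied at 0.3 µg/mL; score merges spot fluorescence near 667 nm with signal-to-noise over triplicate slides.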 To be noted: probe aLAP1, fluorescence, higher = more signal.
The subject of test [8] is Sam68 (KHDRBS1). Briefly: compounds binding KHDRBS1 protein – biochemical, small-molecule microarray, 635 nm fluorescence, primary screen (AID 1125).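 Also: score merges 667 nm channel intensity with signal to noise over triplicate slides.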 The conditions noted are these: higher = more signal.
Test [9] relates to Chordin-like protein 2 (CHRDL2). Briefly: compounds binding chordin-like 2 – biochemical, small-molecule microarray, 635 nm fluorescence, primary screen (AID 1126).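 Also: printed compound slides probed with Chrdl2 protein at 4 µg/mL for 1 h at 4 C; score merges 667 nm emission intensity with signal to noise over three replicate slides.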 To be noted: fluorescence 635 nm, higher = more signal.
Test [10] has as its target Concanavalin-A (Canavalia ensiformis) (UniProt P02866). Briefly: compounds binding concanavalin A lectin – biochemical, small-molecule microarray, Alexa647 label, 635 nm, artefact control for SMM control protein annotation, primary screen (AID 1127).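 Also: z combines 667 nm emission intensity with signal-to-noise across three replicate slides.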 To be noted: ConA-A647 binding fluorescence, higher = more signal.

Sequence of Albumin (Bos taurus) (P02769 whole entry, looked up): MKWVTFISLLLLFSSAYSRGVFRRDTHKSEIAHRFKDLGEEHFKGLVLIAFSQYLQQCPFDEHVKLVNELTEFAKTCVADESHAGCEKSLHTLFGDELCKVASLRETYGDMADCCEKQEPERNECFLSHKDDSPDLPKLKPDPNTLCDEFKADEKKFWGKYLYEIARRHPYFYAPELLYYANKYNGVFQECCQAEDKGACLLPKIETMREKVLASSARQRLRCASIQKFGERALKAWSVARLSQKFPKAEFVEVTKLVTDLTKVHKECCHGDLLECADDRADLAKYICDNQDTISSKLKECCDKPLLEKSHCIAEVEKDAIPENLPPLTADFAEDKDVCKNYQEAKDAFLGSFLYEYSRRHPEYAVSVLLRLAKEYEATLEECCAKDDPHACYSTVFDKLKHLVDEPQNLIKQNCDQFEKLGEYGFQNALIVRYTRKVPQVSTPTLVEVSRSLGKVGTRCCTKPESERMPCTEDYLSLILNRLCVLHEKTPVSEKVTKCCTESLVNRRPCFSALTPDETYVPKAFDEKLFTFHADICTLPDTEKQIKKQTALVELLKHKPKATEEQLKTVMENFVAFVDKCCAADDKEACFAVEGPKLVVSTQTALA
Sequence of Concanavalin-A (Canavalia ensiformis) (P02866 whole entry, looked up): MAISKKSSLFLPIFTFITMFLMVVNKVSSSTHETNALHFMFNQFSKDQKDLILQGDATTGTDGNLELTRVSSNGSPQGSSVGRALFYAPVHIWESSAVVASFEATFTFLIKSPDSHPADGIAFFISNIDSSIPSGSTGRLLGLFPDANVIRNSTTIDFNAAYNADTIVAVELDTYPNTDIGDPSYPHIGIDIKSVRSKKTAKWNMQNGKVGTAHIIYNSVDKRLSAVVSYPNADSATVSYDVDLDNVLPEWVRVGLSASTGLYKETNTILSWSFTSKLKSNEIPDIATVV

As to `Cc1ccc(S[C@]2(C(=O)NC3CC3)CC(=O)N(Cc3ccccc3)[C@@H]2c2ccc(CO)cc2I)cc1`, the composite z-score was 0.596 in test [1]; -0.209 in test [3]; 0.0012 in test [4]; 0.742 in test [5]; 2.25 in test [6]; 0.337 in test [7]. Moreover, the composite z-score in test [8] was 0.0282; in [9], -0.682; in test [10] it was -0.391. Also, in [2], the composite Z-score was -0.35 (inactive).

`CCOC(=O)C[C@H]1[C@H](OC(=O)c2ccccc2-c2ccccc2)[C@@H](NC(=O)CC(C)C)c2cc(OCCCO)ccc2N1C(=O)Cc1ccc(OC)cc1`: the composite z-score in [1] is 0.401; in test [3], 0.0708; in [4] it was -0.118; in test [5] it was -0.132; in test [6] it was 0.761; in [7] it was -0.201. Also, the composite z-score stood at 0.488 in test [8], 0.246 in test [9] and 0.482 in test [10]. In addition, the composite Z-score in test [2] is 0.692 (inactive).

For `NCCCCCNC(=O)[C@@H]1C[C@@H]2C(=O)N[C@@H](Cc3ccccc3)C(=O)N2[C@@H]1c1ccc(O)cc1`, the composite z-score in test [1] was 0.507; in test [3], -0.0716; in test [4] it was -0.108; in test [5], 0.231; in test [6], 2.21; in test [7] it was -0.304. In addition, the composite z-score is 1.24 in [8], -0.129 in [9] and 0.968 in test [10]. For the same compound, the composite Z-score in test [2] was 0.839 (inactive).

In the case of `O=C1C2C=CC(C(O)Cc3ccccc3)N(n3cnnc3)C2C(=O)N1Cc1ccccc1` (stereo not given), the composite z-score in test [1] was 1.03; in [3], 0.206; in test [4] it was 0.0248; in test [5] it was 0.449; in test [6], 1.14; in test [7], 0.75. In addition, the composite z-score in [8] is 0.646; in test [9], -0.748; in test [10], 0.779. Further, the composite Z-score in [2] was -0.188 (inactive).

Consider `[N-]=[N+]=Nc1ccccc1[C@@H]1OC(c2ccc(OCCCO)cc2)=N[C@]1(Cc1ccccc1)C(=O)N1CCOCC1`, for which the composite z-score in test [1] was 0.309; in test [3] it was 0.619; in test [4] it was 0.0117; in test [5], 0.312; in test [6], 2.23; in test [7], 0.115. Besides, the values for the composite z-score in test [8], in [9] and in [10] were 1.31, 0.0383 and 1.09, respectively. For the same compound, the composite Z-score in [2] is -0.174 (inactive).

Consider `O=C1N(Cc2ccccc2)c2ccccc2[C@@H]2OC(c3ccc(OCCCO)cc3)=N[C@]12CCS(=O)(=O)c1ccccc1`, for which the composite z-score in [1] was 0.272; in [3], 0.147; in [4], -0.0079; in test [5], 0.626; in test [6], 2.52; in [7] it was -0.276. The composite z-score in test [8] worked out at 0.895; in [9], 0.0187; in [10] it was 1.14. For the same compound, the composite Z-score in test [2] was 1.29 (inactive).

As for `O=C(NCCN1CCOCC1)[C@@H]1c2ccccc2C(=O)N(C2CCCCC2)[C@H]1c1ccc(CO)cc1`, the composite z-score was 0.349 in test [1]; -0.154 in test [3]; -0.147 in [4]; 0.625 in [5]; 1.29 in test [6]; -0.0871 in [7]. Besides, the figures for the composite z-score in [8], in [9] and in test [10] were 0.68, -1.08 and 0.31, respectively. In addition, in [2], the composite Z-score was -0.118 (inactive).

As for `CC1(C)C2C=C(C(O)C3C=CC4C(=O)NC(=O)C4N3Nc3ccc(Cl)cc3Cl)C[C@@H]1C2` (stereo not given in full), the composite z-score in test [1] is 0.818; in test [3], 0.323; in test [4], 0.155; in [5], 0.423; in test [6] it was 1.24; in [7], 0.906. Also, the values for the composite z-score in [8], in test [9] and in test [10] were 0.337, 0.061 and 0.899, respectively. The composite Z-score in [2] is 0.392 (inactive).

`COC(=O)[C@@]1(Cc2ccc(OC)cc2)[C@H]2c3cc(C(=O)N(C)C)n(CCc4ccccn4)c3C[C@H]2CN1C(=O)c1ccccc1`: the composite z-score in test [1] was found to be 0.928; in [3], 1.28; in test [4], 0.689; in [5] it was 0.461; in test [6] it was 1.06; in test [7] it was 0.272. For the same compound, the composite z-score was 0.221 in test [8], -0.764 in test [9] and -0.138 in test [10]. Besides, in test [2], the composite Z-score was -0.0712 (inactive).

`COc1ccc(/C=C/C=O)cc1`: the composite z-score is -0.85 in test [1]; -0.0032 in test [3]; -0.0468 in [4]; -0.206 in test [5]; -0.513 in test [6]; 0.0998 in [7]. The composite z-score in test [8] was -0.235; in test [9], 0.309; in test [10] it was -0.415. Further, the composite Z-score in test [2] is -0.174 (inactive).

Turning to `COCCOC(=O)N1C(=O)[C@@]2(c3cc(C#CC4(O)CCCCCC4)ccc31)[C@H](c1ccccc1OCCO)N1[C@H](c3ccccc3)[C@H](c3ccccc3)OC(=O)[C@H]1[C@@H]2C(=O)N1CCN(c2ncccn2)CC1`, the composite z-score was 0.781 in test [1]; -0.0313 in test [3]; -0.0432 in [4]; 0.596 in test [5]; 1.12 in test [6]; 0.384 in test [7]. The figures for the composite z-score in [8], in test [9] and in test [10] were 1.29, 0.336 and 1.09, respectively. For the same compound, the composite Z-score in test [2] was -0.291 (inactive).

For `C=CCN1C(=O)[C@]2(O[C@H](CCn3cc([C@H](O)c4ccccc4)nn3)[C@@H]([Si](C)(C)c3ccc(OC)cc3)[C@@H]2C)c2cc(N3CCC3=O)ccc21`, the composite z-score in [1] is 0.621; in [3] it was -0.226; in test [4] it was -0.0826; in test [5], 0.337; in test [6], 0.855; in test [7], 0.407. In addition, the results for the composite z-score in test [8], in test [9] and in test [10] were 0.564, 0.587 and 0.882, respectively. Further, in [2], the composite Z-score is 0.156 (inactive).

For `C=CCC(OC(C)=O)[C@@H]1[C@@H](N(Cc2ccc(-c3ccccc3)cc2)C(=O)c2cccc3ccccc23)c2cc(OCCCO)ccc2N1C(=O)c1ccc(-c2ccccc2)cc1` (stereo not given in full), the composite z-score in [1] is -0.0695; in test [3] it was 0.0897; in [4], -0.0783; in [5], 0.175; in [6], 1.17; in test [7], 0.674. In addition, the composite z-score is 0.316 in [8], 0.111 in test [9] and -0.249 in [10]. For the same compound, the composite Z-score in test [2] was 0.45 (inactive).

For the compound `O=C(c1ccccc1)N1Cc2ccccc2C[C@@]2(COC(c3ccc(OCCCO)cc3)=N2)C1=O`, the composite z-score in [1] was 0.833; in test [3] it was -0.0647; in test [4] it was -0.0304; in [5], 0.288; in test [6], 2.66; in [7] it was 0.549. The composite z-score was 1.29 in test [8], 0.271 in [9] and 1.11 in test [10]. In test [2], the composite Z-score is -0.305 (inactive).

As to `C=C(CCCC)/C(=C/C[C@H](OC(=O)c1ccncc1)c1ccccc1OCCO)c1cnc2ccccc2c1`, the composite z-score in [1] was 0.0803; in test [3] it was 0.0259; in test [4], -0.182; in test [5], 0.862; in test [6], 1.25; in test [7] it was 0.406. Also, the composite z-score in [8] was found to be 1.16; in test [9], 0.66; in test [10] it was 1.14. For the same compound, the composite Z-score in test [2] was -0.153 (inactive).

Regarding `CC(C)N1C(=O)C[C@@](C(=O)NCC(F)(F)F)(c2ccc([N+](=O)[O-])cc2)[C@H]1c1ccc(CO)cc1`, the composite z-score was 0.0344 in test [1]; -0.0636 in test [3]; -0.173 in test [4]; 0.662 in test [5]; 1.22 in [6]; -0.0253 in [7]. Also, the composite z-score is 0.933 in [8], -0.035 in [9] and 0.688 in test [10]. Further, the composite Z-score in test [2] was 0.447 (inactive).
